Nine compounds from PubChem BioAssay can be followed below.

The source made the active and inactive calls. Unless noted, how the calls were made is not given here.

Assay [1] can be described thus: resazurin metabolic signal in HepG2 cells – cell-based, resazurin fluorescence, 24 h, PK04 Diversity Set, profiling panel (AID 1172). The following applies: HepG2 viability, higher = more signal. A general note: Resazurin is reduced to fluorescent resorufin, in cell work by metabolically active cells.
Assay [2] is described as follows: budding yeast growth changes without added modifier – OD600, strain BY4716, 24 h, basal condition, primary screen (AID 1173). Conditions: S. cerevisiae BY4716 growth, OD600, 24 h; higher = more signal, called active from +8 up or from −8 down.
Assay [3] is described as follows: viability profiling in MM1S myeloma cells – cell-based, resazurin fluorescence, basal, 24 h, PK04 Diversity Set, profiling panel (AID 1174).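 Further: MM1S multiple myeloma cell line.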 Conditions: higher = more signal, called active from +8 up or from −8 down.
Assay [4] deals with Dihydroorotate dehydrogenase (quinone), mitochondrial (Plasmodium falciparum (isolate 3D7)) (UniProt Q08210). The assay is described as follows: inhibition of P. falciparum DHODH – biochemical, C-terminal His tag, absorbance 600 nm, primary screen (AID 1175).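 Further: recombinant parasite enzyme with a five histidine tag at its C terminus.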 The following applies: PfDHODH enzyme, DCIP absorbance 600 nm; higher = more signal, called active from +8 up or from −8 down.
Chain of Dihydroorotate dehydrogenase (quinone), mitochondrial (Plasmodium falciparum (isolate 3D7)) (Q08210 whole entry, looked up): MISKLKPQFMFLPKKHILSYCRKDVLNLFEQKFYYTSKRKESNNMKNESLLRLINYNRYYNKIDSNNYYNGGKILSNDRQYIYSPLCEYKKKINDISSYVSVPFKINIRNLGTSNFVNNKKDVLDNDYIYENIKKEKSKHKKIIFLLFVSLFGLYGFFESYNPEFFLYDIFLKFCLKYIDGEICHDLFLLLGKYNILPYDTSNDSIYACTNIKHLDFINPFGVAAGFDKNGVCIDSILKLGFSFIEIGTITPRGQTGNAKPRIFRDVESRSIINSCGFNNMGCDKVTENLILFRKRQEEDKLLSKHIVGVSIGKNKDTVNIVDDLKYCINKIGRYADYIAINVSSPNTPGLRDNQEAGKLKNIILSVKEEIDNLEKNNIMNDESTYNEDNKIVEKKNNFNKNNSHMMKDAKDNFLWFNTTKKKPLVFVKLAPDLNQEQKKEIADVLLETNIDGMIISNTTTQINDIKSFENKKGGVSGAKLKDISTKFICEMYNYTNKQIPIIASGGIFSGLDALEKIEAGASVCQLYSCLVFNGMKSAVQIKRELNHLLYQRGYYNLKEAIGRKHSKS

A short description of assay [5]: inhibition of PAO1 biofilm formation – strain PAO1, LB-PBS medium, absorbance 600 nm, primary screen (AID 1176). Conditions: P. aeruginosa PAO1 growth/biofilm, A600, 12 h; higher = more signal.
A short description of assay [6]: growth modulation of vineyard yeast isolate – strain RM11-1a, OD600, basal, 24 h, primary screen (AID 1177).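 Further: cultures grown under basal conditions with no added stressor.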 Conditions: S. cerevisiae RM11-1a growth, OD600, 24 h; higher = more signal, called active from +8 up or from −8 down.
Assay [7] in a line: growth of efflux-deficient E. coli DRC39 – strain DRC39, OD650, 24 h, E. coli filamentation inducers, primary screen (AID 1178).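 Further: growth measured as culture turbidity by optical density at 650 nm.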 Conditions: E. coli DRC39 acrAB, higher = more signal, called active from +8 up or from −8 down.
The nature of assay [8]: growth of efflux-deficient E. coli DRC39 – strain DRC39, OD650, 48 h, E. coli filamentation inducers, primary screen (AID 1179).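 Further: screen aims at cell division blockers that make cells filament.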 The following applies: E. coli DRC39 delta-acrAB growth, higher = more signal, called active from +8 up or from −8 down.
The nature of assay [9]: viability profiling in RPMI8226 myeloma cells – cell-based, resazurin fluorescence, basal, 24 h, PK04 Diversity Set, profiling panel (AID 1180).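 Further: RPMI8826 multiple myeloma cell line at 5000 cells per well.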 Conditions: higher = more signal.
Assay [10] addresses E3 ubiquitin-protein ligase XIAP (Homo sapiens) (UniProt P98170). As to the kind of experiment: small molecules binding XIAP protein – biophysical, small-molecule microarray, fluorescence 635 nm, primary screen (AID 1181).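 Further: score merges 667 nm emission and signal to noise over triplicate slides.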 Conditions: higher = more signal.
The subject of assay [11] is XIP peptide (Xip251-270) binding. As to the kind of experiment: XIP fragment 251-270 binding compounds – biochemical, small-molecule microarray, fluorescence 635/667 nm, 0.1 µg/mL protein, primary screen (AID 1182). Conditions: fluorescent protein binding, 635 nm, higher = more signal, called active from +8 up or from −8 down.
Assay [12] deals with XIP peptide (Xip251-270). The assay is described as follows: compounds binding XIP fragment 251-270 – biochemical, small-molecule microarray, fluorescence 635/667 nm, 0.5 µg/mL protein, primary screen (AID 1183). Conditions: fluorescence 635 nm, higher = more signal.
Assay [13] can be described thus: blood-stage malaria parasite viability loss – strain 3D7, DAPI fluorescence, 100 nL, primary screen (AID 1184).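 Further: parasites grown inside human red blood cells in medium with human serum.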 The following applies: P. falciparum 3D7 growth, 3 d, higher = more signal.
Assay [14] addresses Homeobox protein Hox-A13 (Mus musculus) (UniProt Q62424). The assay is described as follows: disruptors of Hoxa13 oligonucleotide interaction – biochemical, fluorescence polarization, labeled oligonucleotide, primary screen (AID 1185). Conditions: Hoxa13:DNA binding, 15 min, higher = more signal, called active from +8 up or from −8 down.
Assay [15] is described as follows: blockers of DNA damage checkpoint Chk1 activation – imaging, HeLa, hydroxyurea, phospho-Chk1 antibody, percent positive cells, primary screen (AID 1186). The following applies: hydroxyurea-induced phospho-Chk1 immunofluorescence imaging, higher = more signal.
The nature of assay [16]: blockers of DNA damage checkpoint Chk1 activation – imaging, HeLa, hydroxyurea, phospho-Chk1 nuclear intensity, primary screen (AID 1187). Conditions: hydroxyurea-induced phospho-Chk1 immunofluorescence imaging, higher = more signal.

Chain of E3 ubiquitin-protein ligase XIAP (Homo sapiens) (P98170 whole entry, looked up, the tested form may be a part): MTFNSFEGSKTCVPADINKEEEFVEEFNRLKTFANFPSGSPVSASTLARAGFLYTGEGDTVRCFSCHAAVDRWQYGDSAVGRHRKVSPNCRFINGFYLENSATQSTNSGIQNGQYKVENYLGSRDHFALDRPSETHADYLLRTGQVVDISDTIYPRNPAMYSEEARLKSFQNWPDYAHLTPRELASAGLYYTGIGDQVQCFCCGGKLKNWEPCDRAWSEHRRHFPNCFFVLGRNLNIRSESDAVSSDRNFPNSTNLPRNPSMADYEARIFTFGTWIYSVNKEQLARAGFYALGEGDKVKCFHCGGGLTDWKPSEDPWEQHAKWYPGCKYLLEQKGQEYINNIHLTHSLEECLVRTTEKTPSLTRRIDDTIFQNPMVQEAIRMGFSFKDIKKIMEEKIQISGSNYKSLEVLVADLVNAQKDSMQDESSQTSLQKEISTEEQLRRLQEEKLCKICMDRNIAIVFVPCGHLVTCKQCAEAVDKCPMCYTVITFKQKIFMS
Chain of Homeobox protein Hox-A13 (Mus musculus) (Q62424 whole entry, looked up): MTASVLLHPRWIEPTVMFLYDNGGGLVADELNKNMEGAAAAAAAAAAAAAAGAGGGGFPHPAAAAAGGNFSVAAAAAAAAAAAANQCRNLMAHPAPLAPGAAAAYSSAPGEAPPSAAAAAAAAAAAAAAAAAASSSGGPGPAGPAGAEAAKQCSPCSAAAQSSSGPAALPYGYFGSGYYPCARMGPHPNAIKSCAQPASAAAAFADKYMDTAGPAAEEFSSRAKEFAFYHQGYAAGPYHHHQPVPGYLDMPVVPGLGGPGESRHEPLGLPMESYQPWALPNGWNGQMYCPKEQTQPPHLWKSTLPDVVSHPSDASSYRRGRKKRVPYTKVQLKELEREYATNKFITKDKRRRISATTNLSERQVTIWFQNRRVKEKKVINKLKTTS

As to `COCCOC(=O)N1C(=O)[C@@]2(c3cc(C#CCC(C(=O)OC)C(=O)OC)ccc31)[C@H](C(=O)NC[C@H](O)c1ccccc1)[C@H]1C(=O)O[C@H](c3ccccc3)[C@H](c3ccccc3)N1[C@@H]2c1ccc(O)cc1`, the z-score in assay [1] is 0.442; in assay [2], 1.14 (inactive); in assay [3], 0.73 (inactive); in [5], 1.1 (inactive); in [6], 1.24 (inactive); in assay [7] it was 0.35 (inactive). Moreover, the z-score is 0.644 (inactive) in [8]; -1.4 in assay [9]; -1.84 in assay [13]; -1.61 (inactive) in assay [14]; -0.129 (inactive) in assay [15]; -0.117 (inactive) in assay [16]. For the same compound, the composite z-score in assay [4] is -2.68 (inactive); in assay [10], -0.096; in [11], 0.363 (inactive); in assay [12] it was 0.724.
Regarding `NCCCCCNC(=O)[C@@H]1C[C@@H]2C(=O)N3CCC[C@H]3C(=O)N2[C@@H]1c1ccc(O)cc1`, the z-score is -0.448 in [1]; 0.2 (inactive) in assay [2]; 0.422 (inactive) in assay [3]; -0.102 (inactive) in [5]; 0.801 (inactive) in assay [6]; -0.281 (inactive) in assay [7]. Also, the z-score was -0.107 (inactive) in assay [8]; 0.272 in [9]; 0.0766 in [13]; -1.74 (inactive) in assay [14]; 0.299 (inactive) in assay [15]; 0.235 (inactive) in assay [16]. Besides, the composite z-score in assay [4] is 0.509 (inactive); in assay [10] it was -0.0663; in assay [11], 0.0353 (inactive); in assay [12], 0.0129.
Turning to `O=C1O[C@H](c2ccccc2)[C@H](c2ccccc2)N2[C@H]1[C@@H](C(=O)N1CCCCCCC1)[C@]1(C(=O)Nc3ccc(C#CC4(O)CCCCCC4)cc31)[C@H]2c1ccccc1OCCO`, the z-score in assay [1] was 1.72; in assay [2], 0.893 (inactive); in assay [3], -0.382 (inactive); in assay [5] it was 0.682 (inactive); in assay [6], 2.45 (inactive); in assay [7], 0.138 (inactive). In addition, the z-score is -1.14 (inactive) in assay [8]; -0.443 in assay [9]; -1.88 in [13]; 4.4 (inactive) in assay [14]; -0.0468 (inactive) in assay [15]; 0.285 (inactive) in [16]. In addition, the composite z-score is 0.195 (inactive) in assay [4], 2.12 in assay [10], 5.88 (inactive) in [11] and 0.943 in assay [12].
`CC(C)C[C@@H]1NC(=O)[C@@]23C(=O)N[C@@H](Cc4ccccc4)C2[C@H](C)[C@@]2(C)O[C@H]2C3/C=C/C/C=C\CNC(=O)[C@@H](C)NC1=O` (some centres undefined): the z-score is 0.833 in assay [1]; -0.68 (inactive) in assay [2]; 1.33 (inactive) in assay [3]; -0.131 (inactive) in assay [5]; -1.08 (inactive) in assay [6]; 1.65 (inactive) in assay [7]. Moreover, the z-score in assay [8] is 0.209 (inactive); in assay [9] it was 1.01; in assay [13], -1.65; in assay [14], -4.91 (inactive); in assay [15] it was -0.674 (inactive); in [16], -0.734 (inactive). Moreover, the composite z-score in assay [4] was -0.401 (inactive); in assay [10], -0.116; in assay [11], 0.772 (inactive); in assay [12] it was 0.649.
In the case of `O=C(NCCN1CCOCC1)[C@@H]1c2ccccc2C(=O)N(Cc2ccccc2)[C@H]1c1ccc(CO)cc1`, the z-score is 1.15 in assay [1]; 0.476 (inactive) in assay [2]; 0.802 (inactive) in [3]; -0.838 (inactive) in assay [5]; 0.496 (inactive) in [6]; 0.0077 (inactive) in assay [7]. Also, the z-score in assay [8] is 0.76 (inactive); in [9], 0.822; in assay [13], 0.681; in assay [14], -3.79 (inactive); in [15] it was -0.697 (inactive); in assay [16], -0.974 (inactive). Also, the composite z-score in assay [4] was -0.547 (inactive); in assay [10], -0.0228; in assay [11], -0.181 (inactive); in assay [12] it was -0.314.
With `C=C(COC)C(=O)CC[C@H](OC(C)=O)c1ccc(OCCO)cc1`, the z-score was -0.429 in assay [1]; -0.408 (inactive) in assay [2]; -0.267 (inactive) in assay [3]; -0.116 (inactive) in [5]; -0.83 (inactive) in [6]; -0.238 (inactive) in assay [7]. Besides, the z-score is 0.53 (inactive) in assay [8]; -0.873 in assay [9]; -2.39 in assay [13]; -4.76 (inactive) in assay [14]; -0.559 (inactive) in assay [15]; -0.357 (inactive) in assay [16]. For the same compound, the composite z-score is -0.998 (inactive) in assay [4], -0.326 in assay [10], -0.388 (inactive) in assay [11] and 0.58 in assay [12].
For `O=C1C2C=CC(C(O)c3ccco3)N(Nc3ccccc3)C2C(=O)N1c1ccccc1` (centres undefined), the z-score is 0.875 in [1]; -0.633 (inactive) in [2]; -0.321 (inactive) in [3]; -0.283 (inactive) in assay [5]; 0.829 (inactive) in assay [6]; -0.706 (inactive) in assay [7]. Moreover, the z-score in assay [8] was 0.154 (inactive); in assay [9], 0.628; in assay [13], 0.125; in assay [14] it was -2.27 (inactive); in assay [15], 0.209 (inactive); in [16] it was -0.0253 (inactive). The composite z-score in assay [4] is 1.05 (inactive); in [10], -0.0264; in assay [11], 1.11 (inactive); in assay [12], 0.8.
Regarding `CC(C)CCC[C@@H](C)[C@H]1CC[C@@]2(C)C3=C(CC[C@]12C)[C@@]1(C)CC[C@H](OC(=O)c2ccccc2)C(C)(C)C1CC3` (some centres undefined), the z-score in assay [1] was 0.533; in assay [2], 0.436 (inactive); in [3], 0.351 (inactive); in [5], 0.968 (inactive); in assay [6], -1.61 (inactive); in assay [7], 1.94 (inactive). The z-score in [8] is 1.57 (inactive); in assay [9], 0.56; in assay [13], -0.544; in assay [14], -1 (inactive); in assay [15], -0.531 (inactive); in assay [16] it was -0.299 (inactive). Besides, the composite z-score was -1.48 (inactive) in assay [4], -0.248 in [10], 0.276 (inactive) in assay [11] and 0.0627 in assay [12].
With `CCOC(=O)C1=CCC(c2ccco2)N(S(=O)(=O)c2ccc(C)cc2)C1` (centres undefined), the z-score in assay [1] was 1.18; in assay [2], -4.03 (inactive); in assay [3], 0.123 (inactive); in assay [5], -0.253 (inactive); in [6], -0.749 (inactive); in assay [7], 0.234 (inactive). Further, the z-score in assay [8] was 1.34 (inactive); in assay [9], 0.769; in assay [13], -0.0601; in [14], -4.57 (inactive); in assay [15], -0.641 (inactive); in assay [16], -0.942 (inactive). Also, the composite z-score was -2.2 (inactive) in [4], 0.424 in assay [10], 0.397 (inactive) in assay [11] and 0.704 in assay [12].
